Test results published in PubChem BioAssay AID1159580 (chemical genetic matrix, 2015).
The whole screen tested about 5,500 compounds, of which about 2,000 (36%) were called active. Inconclusive results (about 18%) are left out. The list shows a part of the results. Values without a mark were called inactive. Rule as the data show it: active = normalized growth mostly below about 0.91 (no sharp cut-off); inconclusive = no clear call, values can overlap the other calls; inactive = mostly above about 0.92.

Experiment: chemical genetic growth profiling, strain panel (AID 1159580);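 also: tested at 20 µM; growth read once vehicle control cultures reached saturation at 30 °C; 1 = growth at the plate median or of vehicle wells; lower values mean less growth of the strain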
Conditions: growth OD

CCCCCCCCCCCC1=C(O)C(=O)C=C(O)C1=O
normalized growth (S. cerevisiae deletion strains, locus YJL168C, strain set2, hits give low values): 0.975
normalized growth (S. cerevisiae deletion strains, locus YJL187C, strain SWE1 (second series), hits give low values): 0.981
normalized growth (S. cerevisiae deletion strains, locus YJR043C, strain POL32, hits give low values): 0.584 (active)
normalized growth (S. cerevisiae deletion strains, locus YKL068W, hits give low values): 0.936 (active)
normalized growth (S. cerevisiae deletion strains, locus YKL085W, strain MDH1 (second series), hits give low values): 0.513 (active)
normalized growth (S. cerevisiae deletion strains, locus YKL085W, strain MDH1, hits give low values): 0.513 (active)
normalized growth (S. cerevisiae deletion strains, locus YKL160W, strain elf1, hits give low values): 0.805 (active)
normalized growth (S. cerevisiae deletion strains, locus YKR001C, strain vps1, hits give low values): 0.776 (active)
normalized growth (S. cerevisiae deletion strains, locus YKR026C, strain gcn3, hits give low values): 0.82 (active)
normalized growth (S. cerevisiae deletion strains, locus YKR091W, strain srl3, hits give low values): 0.911 (active)
normalized growth (S. cerevisiae deletion strains, locus YLL001W, strain dnm1, hits give low values): 0.502 (active)
normalized growth (S. cerevisiae deletion strains, locus YLL026W, hits give low values): 0.972
normalized growth (S. cerevisiae deletion strains, locus YLL041C, strain sdh2, hits give low values): 0.933
normalized growth (S. cerevisiae deletion strains, locus YLR027C, strain aat2, hits give low values): 0.839 (active)
normalized growth (S. cerevisiae deletion strains, locus YLR039C, strain RIC1, hits give low values): 0.296 (active)
normalized growth (S. cerevisiae deletion strains, locus YLR058C, strain SHM2, hits give low values): 1
normalized growth (S. cerevisiae deletion strains, locus YLR102C, strain apc9, hits give low values): 0.974
normalized growth (S. cerevisiae deletion strains, locus YLR221C, strain rsa3, hits give low values): 0.801 (active)
normalized growth (S. cerevisiae deletion strains, locus YLR258W, strain gsy2, hits give low values): 0.911 (active)
normalized growth (S. cerevisiae deletion strains, locus YLR262C, strain YPT6 (second series), hits give low values): 0.477 (active)
normalized growth (S. cerevisiae deletion strains, locus YLR262C, strain YPT6, hits give low values): 0.414 (active)
normalized growth (S. cerevisiae deletion strains, locus YLR268W, strain sec22, hits give low values): 0.756 (active)
normalized growth (S. cerevisiae deletion strains, locus YLR320W, strain mms22, hits give low values): 0.83 (active)
normalized growth (S. cerevisiae deletion strains, locus YLR330W, strain CHS5, hits give low values): 0.842 (active)
normalized growth (S. cerevisiae deletion strains, locus YLR342W, strain FKS1 (second series), hits give low values): 0.886
normalized growth (S. cerevisiae deletion strains, locus YLR342W, strain FKS1, hits give low values): 0.72 (active)
normalized growth (S. cerevisiae deletion strains, locus YLR357W, strain rsc2, hits give low values): 0.441 (active)
normalized growth (S. cerevisiae deletion strains, locus YLR370C, strain arc18, hits give low values): 0.242 (active)
normalized growth (S. cerevisiae deletion strains, locus YLR371W, strain rom2, hits give low values): 0.945
normalized growth (S. cerevisiae deletion strains, locus YLR384C, strain iki3, hits give low values): 0.989
normalized growth (S. cerevisiae deletion strains, locus YLR418C, strain cdc73, hits give low values): 0.819 (active)
normalized growth (S. cerevisiae deletion strains, locus YML016C, strain PPZ1, hits give low values): 0.991
normalized growth (S. cerevisiae deletion strains, locus YML032C, strain rad52, hits give low values): 0.882 (active)
normalized growth (S. cerevisiae deletion strains, locus YML120C, strain ndi1, hits give low values): 0.952
normalized growth (S. cerevisiae deletion strains, locus YML124C, strain tub3, hits give low values): 0.975
normalized growth (S. cerevisiae deletion strains, locus YMR058W, strain fet3, hits give low values): 0.0857 (active)
normalized growth (S. cerevisiae deletion strains, locus YMR078C, strain ctf18, hits give low values): 0.96
normalized growth (S. cerevisiae deletion strains, locus YMR125W, strain sto1, hits give low values): 0.832 (active)
normalized growth (S. cerevisiae deletion strains, locus YMR129W, hits give low values): 0.883 (active)
normalized growth (S. cerevisiae deletion strains, locus YMR205C, strain PFK2, hits give low values): 0.901
normalized growth (S. cerevisiae deletion strains, locus YMR223W, strain ubp8, hits give low values): 0.87 (active)
normalized growth (S. cerevisiae deletion strains, locus YMR231W, strain pep5, hits give low values): 0.69 (active)
normalized growth (S. cerevisiae deletion strains, locus YMR263W, strain SAP30, hits give low values): 0.766 (active)
normalized growth (S. cerevisiae deletion strains, locus YMR307W, strain GAS1, hits give low values): 0.378 (active)
normalized growth (S. cerevisiae deletion strains, locus YNL067W, strain RPL9B, hits give low values): 0.823 (active)
normalized growth (S. cerevisiae deletion strains, locus YNL071W, strain lat1, hits give low values): 0.912 (active)
normalized growth (S. cerevisiae deletion strains, locus YNL128W, strain TEP1, hits give low values): 0.683 (active)
normalized growth (S. cerevisiae deletion strains, locus YNL209W, strain ssb2, hits give low values): 0.61 (active)
normalized growth (S. cerevisiae deletion strains, locus YNL233W, strain BNI4, hits give low values): 0.857 (active)
normalized growth (S. cerevisiae deletion strains, locus YNL248C, strain rpa49, hits give low values): 0.757 (active)
normalized growth (S. cerevisiae deletion strains, locus YNL250W, strain rad50, hits give low values): 0.738 (active)
normalized growth (S. cerevisiae deletion strains, locus YNL271C, strain bni1, hits give low values): 0.636 (active)
normalized growth (S. cerevisiae deletion strains, locus YNL298W, strain CLA4, hits give low values): 0.66 (active)
normalized growth (S. cerevisiae deletion strains, locus YNL307C, strain MCK1, hits give low values): 0.857 (active)
normalized growth (S. cerevisiae deletion strains, locus YNL322C, strain KRE1 (second series), hits give low values): 0.922
normalized growth (S. cerevisiae deletion strains, locus YNR049C, strain mso1, hits give low values): 0.638 (active)
normalized growth (S. cerevisiae deletion strains, locus YNR052C, strain pop2, hits give low values): 0.866 (active)
normalized growth (S. cerevisiae deletion strains, locus YOL012C, strain htz1): 0.529
normalized growth (S. cerevisiae deletion strains, locus YOL147C, strain pex11, hits give low values): 0.871 (active)
normalized growth (S. cerevisiae deletion strains, locus YOR001W, strain rrp6, hits give low values): 0.86 (active)
normalized growth (S. cerevisiae deletion strains, locus YOR061W, strain CKA2, hits give low values): 0.986
normalized growth (S. cerevisiae deletion strains, locus YOR069W, strain VPS5, hits give low values): 0.983
normalized growth (S. cerevisiae deletion strains, locus YOR070C, strain gyp1, hits give low values): 0.97
normalized growth (S. cerevisiae deletion strains, locus YOR080W, strain dia2, hits give low values): 0.946
normalized growth (S. cerevisiae deletion strains, locus YOR083W, strain WHI5, hits give low values): 0.807 (active)
normalized growth (S. cerevisiae deletion strains, locus YOR106W, strain vam3, hits give low values): 0.637 (active)
normalized growth (S. cerevisiae deletion strains, locus YOR136W, strain idh2, hits give low values): 0.919 (active)
normalized growth (S. cerevisiae deletion strains, locus YOR144C, strain elg1, hits give low values): 0.877 (active)
normalized growth (S. cerevisiae deletion strains, locus YOR184W, strain ser1, hits give low values): 0.875
normalized growth (S. cerevisiae deletion strains, locus YOR265W, strain rbl2, hits give low values): 0.867 (active)
normalized growth (S. cerevisiae deletion strains, locus YOR270C, strain vph1, hits give low values): 0.298 (active)
normalized growth (S. cerevisiae deletion strains, locus YOR290C, strain snf2, hits give low values): 0.471 (active)
normalized growth (S. cerevisiae deletion strains, locus YOR316C, strain cot1, hits give low values): 0.999
normalized growth (S. cerevisiae deletion strains, locus YPL051W, strain arl3, hits give low values): 0.768 (active)
normalized growth (S. cerevisiae deletion strains, locus YPL055C, strain LGE1, hits give low values): 0.483 (active)
normalized growth (S. cerevisiae deletion strains, locus YPL078C, strain atp4, hits give low values): 0.647 (active)
normalized growth (S. cerevisiae deletion strains, locus YPL106C, strain sse1, hits give low values): 0.794 (active)
normalized growth (S. cerevisiae deletion strains, locus YPL240C, strain hsp82, hits give low values): 0.907 (active)
normalized growth (S. cerevisiae deletion strains, locus YPL241C, strain CIN2, hits give low values): 0.851 (active)
normalized growth (S. cerevisiae deletion strains, locus YPR119W, strain clb2, hits give low values): 0.986
normalized growth (S. cerevisiae deletion strains, locus YPR141C, strain kar3, hits give low values): 0.735 (active)
normalized growth (S. cerevisiae deletion strains, locus YPR163C, strain tif3, hits give low values): 0.977
normalized growth (S. cerevisiae deletion strains, locus YPR167C, strain met16, hits give low values): 0.846 (active)
normalized growth (S. cerevisiae deletion strains, strain wtn01, hits give low values): 0.871 (active)
normalized growth (S. cerevisiae strains, strain wild type, hits give low values): 0.693 (active)
